# PubChem BioAssay
# Values joined by “and” are separate entries in the source; they are usually repeats but may differ in a detail not shown here. Equal values may be shown once. Active and inactive are the calls of the source. Rule as the data show it, unless noted: active = inhibition above about 80%; inactive = the rest.
# Legend:
# [1] = LFS_MB_P medulloblastoma growth inhibition, cell-based, chromothripsis tumors, cisplatin or BGB combos (AID 1671449); details: LFS_MB_P medulloblastoma cells;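 also: cells exposed for 96 hours; 0% = vehicle DMSO and 100% = killing by high DMSO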
# [2] = HDN33 neuroblastoma growth inhibition, cell-based, chromothripsis tumors, cisplatin or BGB combos (AID 1671450); details: HDN33 neuroblastoma cells, stronger effect = higher value;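 also: cells exposed to compound for four days; 0% = vehicle DMSO and 100% = cell killing by high DMSO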
# [3] = ICB984 medulloblastoma cell growth inhibition, synergistic combos for chromothripsis tumors, cisplatin or BGB combos (AID 1671451; call rule not given here;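 also: cells exposed for 96 hours before readout; 0% = vehicle DMSO and 100% = killing by high DMSO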); details: ICB984 medulloblastoma cells, drug combinations, stronger effect = higher value
# [4] = LFS_MB_1R medulloblastoma cell growth inhibition, synergistic combos for chromothripsis tumors, cisplatin or BGB combos (AID 1671452); details: LFS_MB_1R medulloblastoma cells, stronger effect = higher value;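 also: cells exposed for 96 hours before readout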
# [5] = HTB85 osteosarcoma cell growth inhibition, synergistic combos for chromothripsis tumors, BGB or cisplatin IC20 combos (AID 1671453); details: HTB85 osteosarcoma cells, drug combinations, stronger effect = higher value;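 also: cells exposed for 96 hours before readout; 0% = vehicle DMSO and 100% = high DMSO killing control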
# [6] = CRL2098 osteosarcoma cell growth inhibition, synergistic combos for chromothripsis tumors, BGB or cisplatin IC20 combos (AID 1671454); details: CRL2098 osteosarcoma cells, drug combinations, stronger effect = higher value;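 also: cells exposed for 96 h before readout; 0% = vehicle DMSO and 100% = killing by high DMSO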
# [7] = HD-MB03 medulloblastoma cell growth inhibition, synergistic combos for chromothripsis tumors, BGB or cisplatin IC20 combos (AID 1671455; in the data active = inhibition above about 83%;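 also: 0% = vehicle DMSO and 100% = high DMSO as cytotoxic control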); details: HD-MB03 medulloblastoma cells, stronger effect = higher value
# [8] = UWB1.289 ovarian carcinoma cell growth inhibition, synergistic combos for chromothripsis tumors, BGB or cisplatin combos (AID 1671456); details: UWB1.289 ovarian carcinoma cells, stronger effect = higher value;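 also: cells exposed to compound for four days; 0% = vehicle DMSO and 100% = killing by high DMSO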
# [9] = LFS_MB_2R medulloblastoma cell growth inhibition, synergistic combos for chromothripsis tumors, cisplatin combos (AID 1671457); details: LFS_MB_2R medulloblastoma cells, stronger effect = higher value;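 also: cells exposed to compound for four days before readout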
# [10] = MDA-MB-436 breast carcinoma cell growth inhibition, synergistic combos for chromothripsis tumors, BGB or cisplatin combos (AID 1671458; call rule not given here;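 also: cells exposed for 96 hours; 0% = vehicle DMSO and 100% = killing by high DMSO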); details: MDA-MB-436 breast carcinoma growth inhibition, drug combinations, stronger effect = higher value
# [11] = UWB1.289_BRCA1 ovarian cancer growth, cell-based, BGB or cisplatin combinations (AID 1671459); details: UWB1.289 BRCA1 ovarian carcinoma, drug combinations, stronger effect = higher value
# [12] = human astrocyte viability loss, single and combined drugs, cytotoxicity control for chromothriptic childhood tumor combination screen, cell-based, BGB or cisplatin IC20 combos (AID 1671460); details: Human astrocytes, drug combinations, stronger effect = higher value;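 also: cells exposed to compounds for 96 hours before viability readout; 0% = vehicle and 100% = killing control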
# [13] = growth inhibition of BT084 medulloblastoma cells, cell-based, ICGC_MB145, cisplatin and BGB IC40 combos (AID 1671461); details: drug combinations, stronger effect = higher value;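 also: cells exposed to drugs for 96 hours; 0% = vehicle DMSO and 100% = high DMSO full killing control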
# [14] = growth inhibition of RCMB18 medulloblastoma cells, cell-based, cisplatin and BGB IC40 combos (AID 1671462); details: stronger effect = higher value;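 also: cells exposed to compound for four days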
# [15] = growth inhibition of CRL1545 osteosarcoma cells, cell-based, cisplatin and BGB IC20 combos (AID 1671464); details: stronger effect = higher value;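 also: cells exposed to compound for 96 hours before readout; 0% = vehicle DMSO and 100% = high DMSO killing control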
# [16] = measured here: combination with BGB IC40, at 0.05 µM
# [17] = measured here: with BGB IC20 combination, at 0.5 µM
# [18] = measured here: with cisplatin IC20 combination, at 0.5 µM
# [19] = measured here: combination with cisplatin, at 0.5 µM
# [20] = measured here: combination with cisplatin, at 5 µM
smiles,measurement,setting,value
Nc1nc(F)nc2c1ncn2C1OC(CO)C(O)C1O (stereo not drawn),inhibition,"[1]; at 0.5 µM, stronger effect = higher value",-23.4% (inactive) and 5.5% (inactive)
same,inhibition,"[1]; measured here: combination with BGB IC20, at 0.005 µM",-13.1% and 10.2%
same,inhibition,"[1]; measured here: combination with BGB IC40, at 0.005 µM",-4.16% and 17.3%
same,inhibition,[1]; [16],-14.8% and 4.66%
same,inhibition,"[1]; measured here: combination with cisplatin, at 0.5 µM, stronger effect = higher value",-27.4% and 14.8%
same,inhibition,"[1]; measured here: combination with cisplatin, at 5 µM, stronger effect = higher value",85.8% and 94.5%
same,inhibition,"[2]; BGB combo, at 5 µM",27.6% and 14.7%
same,inhibition,[2]; at 0.5 µM,-7.43% (inactive) and -36.4% (inactive)
same,inhibition,"[2]; cisplatin combo, at 5 µM",20.8% and 7.89%
same,inhibition,[2]; [17],3.36% and -26.3%
same,inhibition,[2]; [18],-16.4% and -54.5%
same,inhibition,"[2]; single agent, at 5 µM",45.6% and 12.3%
same,inhibition,"[3]; BGB IC20 combo, at 0.005 µM",20.7% and -6.33%
same,inhibition,"[3]; BGB IC40 combo, at 0.005 µM",-14.7% and -39.6%
same,inhibition,"[3]; BGB IC40 combo, at 0.05 µM",0.533% and 4.89%
same,inhibition,[3]; at 0.5 µM,-14.3% (inactive) and -20.5% (inactive)
same,inhibition,"[3]; cisplatin combo, at 0.05 µM",-3.04% and 2.23%
same,inhibition,"[3]; cisplatin combo, at 0.5 µM",-8.41% and -26.1%
same,inhibition,"[3]; cisplatin combo, at 5 µM",-23% and -33%
same,inhibition,"[3]; measured here: 5 uM single agent, at 5 µM",-7.66% and -8.57%
same,inhibition,[4]; at 0.5 µM,-2.13% (inactive) and -19.9% (inactive)
same,inhibition,[4]; [16],3.73% and -32%
same,inhibition,[4]; [19],9.09% and -1.53%
same,inhibition,[4]; [20],76.5% and 57.3%
same,inhibition,[5]; at 0.5 µM,3.43% (inactive) and -25.3% (inactive)
same,inhibition,"[5]; measured here: with BGB IC20, at 0.5 µM",-0.749% and -38.9%
same,inhibition,"[5]; measured here: with BGB IC20, at 5 µM",44.9% and 11%
same,inhibition,"[5]; measured here: with cisplatin IC20, at 0.5 µM",2.7% and -32%
same,inhibition,"[5]; measured here: with cisplatin IC20, at 5 µM",37% and 41.2%
same,inhibition,"[5]; single agent, at 5 µM",58.5% and 39.5%
same,inhibition,[6]; at 0.5 µM,94% (active) and 94.9% (active)
same,inhibition,"[6]; measured here: combination with BGB at IC20, at 0.5 µM",94.8% and 95%
same,inhibition,"[6]; measured here: combination with cisplatin at IC20, at 0.5 µM",91.9% and 95.1%
same,inhibition,[7]; at 0.5 µM,5.8% (inactive) and 2.84% (inactive)
same,inhibition,"[7]; measured here: combo with BGB at IC20, at 0.5 µM",3.8% and -3.69%
same,inhibition,"[7]; measured here: combo with cisplatin at IC20, at 0.5 µM",2.93% and 14.9%
same,inhibition,[8]; at 0.5 µM,2.58% (inactive) and -11.8% (inactive)
same,inhibition,"[8]; measured here: inhibition with BGB combination, at 0.05 µM",-5.13% and -19.7%
same,inhibition,"[8]; measured here: inhibition with cisplatin combination, at 0.05 µM",-18.9% and -14.7%
same,inhibition,[9]; at 0.5 µM,12% (inactive) and -3.14% (inactive)
same,inhibition,[9]; [19],3.75% and 4.65%
same,inhibition,[9]; [20],69.4% and 48.7%
same,inhibition,[10]; at 0.5 µM,2.72% (inactive) and -8.67% (inactive)
same,inhibition,"[10]; measured here: BGB combination, at 0.5 µM",0.63% and 6.32%
same,inhibition,"[10]; measured here: BGB combination, at 5 µM",12.4%
same,inhibition,"[10]; measured here: cisplatin combination, at 0.5 µM",-0.776% and -26.9%
same,inhibition,"[10]; measured here: cisplatin combination, at 5 µM",1.99% and 20.7%
same,inhibition,"[11]; BGB combination, concentration series, at 5 µM",34% and 13%
same,inhibition,[11]; at 0.5 µM,3.6% (inactive) and -10.5% (inactive)
same,inhibition,"[11]; cisplatin combination, concentration series, at 5 µM",32.8% and 23%
same,inhibition,[12]; at 0.5 µM,13.7% (inactive) and -16.7% (inactive)
same,inhibition,"[12]; measured here: combo with BGB IC20, at 0.5 µM",0.417% and -14%
same,inhibition,"[12]; measured here: combo with cisplatin IC20, at 0.5 µM",20% and -36.2%
same,inhibition,[13]; at 0.5 µM,-17.4% (inactive) and 8.96% (inactive)
same,inhibition,"[13]; cisplatin combination, at 0.5 µM",-38.6% and 6.07%
same,inhibition,"[13]; cisplatin combination, at 5 µM",36.8% and 59.3%
same,inhibition,"[13]; measured here: BGB IC40 combination 0.05 uM, at 0.05 µM",-18.2% and 2.24%
same,inhibition,"[13]; single agent, at 5 µM",-9.05% and -4.51%
same,inhibition,[14]; at 0.5 µM,0.9% (inactive) and -15.3% (inactive)
same,inhibition,"[14]; cisplatin combo, at 5 µM",44.7% and 68%
same,inhibition,"[14]; measured here: BGB IC40 combination, at 0.05 µM",1.47% and -4.03%
same,inhibition,[14]; [19],30.2% and -17.9%
same,inhibition,"[14]; single agent, at 5 µM",8.81% and -20.7%
same,inhibition,[15]; at 0.5 µM,8.8% (inactive) and -39.7% (inactive)
same,inhibition,[15]; [17],5.25% and -35.7%
same,inhibition,[15]; [18],9.12% and -44.9%
same,inhibition,"[15]; single agent, at 0.05 µM",-7.3% and -43.1%
same,inhibition,"[15]; single agent, at 5 µM",24% and -66.2%
